Screening data: PubChem, National Center for Advancing Translational Sciences (NCATS)
GLP1R ag: agonists of human GLP-1 receptor | P43220 | HEK293 GLP-1R CRE-luciferase, luminescence, 4-6 h; cells express a hypersensitive GLP-1R form | Potency, µM (series often up to 45.6 µM), usual class: activators | 0.007% of 380,000 active | AID 624172
Target sequence (P43220 whole entry, looked up): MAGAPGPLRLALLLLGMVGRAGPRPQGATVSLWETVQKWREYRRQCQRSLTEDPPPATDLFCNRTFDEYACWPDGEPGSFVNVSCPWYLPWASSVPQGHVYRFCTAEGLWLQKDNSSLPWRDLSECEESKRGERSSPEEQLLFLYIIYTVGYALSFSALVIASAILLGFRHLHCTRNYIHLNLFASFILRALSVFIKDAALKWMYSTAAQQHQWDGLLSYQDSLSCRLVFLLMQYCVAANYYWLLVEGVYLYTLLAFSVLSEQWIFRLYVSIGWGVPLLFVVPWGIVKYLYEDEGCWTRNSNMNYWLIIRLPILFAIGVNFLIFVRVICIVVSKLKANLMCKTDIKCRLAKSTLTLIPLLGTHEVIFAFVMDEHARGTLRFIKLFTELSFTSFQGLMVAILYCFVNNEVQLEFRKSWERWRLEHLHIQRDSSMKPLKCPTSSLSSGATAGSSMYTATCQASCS
GLP1R cytotox: cytotoxicity in counter-screen for GLP-1R inverse agonists; HEK293 cAMP-luciferase reporter cells, luminescence, 24 h; 0.13% of 410,000 active; Potency, µM (series often up to 38.3 µM), usual class: inhibitors;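 also: loss of luciferase light is scored as toxicity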
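To flag toxic compounds, the library was rerun on cells for 24 hr at 37 deg C and 5% CO2. Viability-linked luminescence was captured 12 min after adding luciferase detection reagent.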
GLP1R inv ag: acts as inverse agonist at human GLP-1 receptor | P43220 | HEK293 GLP-1R CRE-luciferase, luminescence, 24 h; GLP-1R form is constitutively active | Potency, µM (top dose mostly 38.3 µM), usual class: inhibitors | 1.6% of 410,000 active | AID 624417; also: nearly all actives have a fitted effect of over 55% in size
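Constitutively active GLP-1R drives a cAMP-responsive luciferase in stably transfected HEK293 cells; test compounds are added after overnight (12 h) attachment and left 24 hr, and signal loss in luminescence marks inhibition.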
A number is an active result; . = inactive; ? = inconclusive; / = not tested or not shown; [ ] = remark or other dose. Most compounds without a hit are left out; they make up all but 1.7% or so of the library. Calls follow the shape of the dose curve; as a rule, active = well fitted curve in the direction sought with a large enough effect; inconclusive = small, poorly fitted or top-dose-only effect, or another doubt; inactive = no such curve, though single readings can be large; an effect the other way counts as inactive or inconclusive.

SMILES | GLP1R ag | GLP1R cytotox | GLP1R inv ag
Cn1c(=O)c2c(-c3ccc(Cl)cc3)n(Cc3ccc(Cl)cc3)cc2n(C)c1=O | / | . | .
Cc1cc(C(=O)NCCCN2CCN(c3cc(Cl)ccc3C)CC2)n(-c2ccccc2)n1 | . | ? | ?
Cc1ccc(/C=C2\SC(=S)N(CCCC(=O)Nc3ccc(O)cc3)C2=O)cc1 | . | . | ?
OCCC1CN(CC(c2ccccc2)c2ccccc2)CCN1C1CCCC1 (stereo not given) | . | . | ?
C=CCOc1cccc(NC(=O)c2ccccc2SC)c1 | . | . | .
Nc1ncnc2c1ncn2[C@@H]1O[C@H](CNC(=O)[C@H]2CCC(=O)N2)[C@@H](O)[C@H]1O | . | . | .
Cc1ccccc1Cn1nc(C)c(NC(=O)c2cc(CC(C)C)on2)c1C | . | . | ?
Cc1cc(C)n(-c2nc3ccccc3nc2Nc2cccc(C)c2C)n1 | / | . | .
COc1cc(/C=C2/C(=O)NN(c3ccccc3)C2=O)cc(Br)c1O | . | . | ?
CN1C[C@@H]2C(c3ccc(C(F)(F)F)cc3)C3(c4ccc(C#N)cc4)CC2(C3)[C@H]1c1ccccc1 (stereo not given in full) | . | . | 10µM
Fc1ccc(OCCOCCN2CCCC2)cc1 | . | . | .
CCCS(=O)(=O)c1ncc(Cl)c(C(=O)N(Cc2ccccc2)Cc2ccco2)n1 | / | 10µM | 13µM
CC[C@H]1OC(=O)C[C@@H](O)[C@H](C)[C@@H](O[C@@H]2O[C@H](C)C[C@H](N(C)C)[C@@H]2O)[C@@H](CC=O)C[C@@H](C)C(=O)/C=C\[C@]2(C)O[C@H]2[C@@H]1C | . | / | /
CCc1ccc(OCC(=O)N(Cc2ccco2)Cc2ccccc2Cl)cc1 | / | . | 10µM
COc1ccc(Nc2sc(C(=O)c3ccc(Cl)cc3)c(N)c2C(=O)Nc2ccccc2OC)cc1 | . | . | .
O=C(CCl)N1N=C(c2ccco2)CC1c1cccs1 (stereo not given) | . | ? | .
CN(C)c1ccc(NC(=O)CSC2=Nc3ccccc3C3=NC(CCC(=O)NCc4cccs4)C(=O)N23)cc1 (stereo not given) | / | . | 5.62µM
N/C(=N\OC(=O)c1cccc(Br)c1)c1ccccn1 | . | . | 6.31µM
COc1ccc2c(c1)CCO[C@]21O[C@H](CCO)C[C@H](O)[C@H]1O | . | . | .
COc1ccc(-c2cc(C(=O)O)c3ccccc3n2)c(OC)c1 | . | . | .
CN(C)c1ccc(C(=S)N2CCN(Cc3ccccc3)CC2)cc1 | . | . | 11µM
CN(C)C(=O)CN1C(=O)NC2(CCCc3ccccc32)C1=O (stereo not given) | . | . | .
CC(NC(=O)c1ccc(-c2ccccc2)cc1)C(c1ccccc1)N1CCOCC1 (stereo not given) | . | . | 2µM
CC[C@H](C)[C@H](NC(=O)OCc1ccccc1)C(=O)OCC(=O)N1CCN(c2ccc(F)cc2)CC1 | . | . | ?
O=C(CNC(=O)C1CC(=O)N(c2cccc3ccccc23)C1)Nc1ccccc1Br (stereo not given) | . | . | .
SMILES | GLP1R ag | GLP1R cytotox | GLP1R inv ag
C[C@]12O[C@H](C[C@]1(O)CO)n1c3ccccc3c3c4c(c5c6ccccc6n2c5c31)CNC4=O | . | / | /
CC(NC(=O)c1ccc(C(F)(F)F)cc1)C(c1ccccc1)N1CCOCC1 (stereo not given) | . | . | .
Cc1cc(N)n2ncc(-c3ccc(F)cc3)c2n1 | . | . | .
CC(=O)Nc1ccc(S(=O)(=O)N2CCN(c3ncccn3)CC2)cc1 | . | . | .
CCOC(=O)c1ccc(N2C(=O)c3n[nH]c(-c4ccco4)c3C2c2ccc(OCC)cc2)cc1 (stereo not given) | / | . | 11.2µM
O=C(O)CNC(=S)N(Cc1ccco1)Cc1ccccc1Cl | . | . | .
O=C(NN=C1CCCC1)c1[nH]c2ccc(Br)cc2c1-c1ccccc1 | . | ? | 5µM
O=C(O)C1=CCC=CC1C(=O)O (stereo not given) | . | . | .
CCC1CN(C(=O)Nc2cccc3c2CCCC3)c2ccccc2O1 (stereo not given) | / | . | ?
CN(CC(=O)NC(=O)NCc1ccccc1)Cc1ccc(Cl)cc1 | . | . | ?
Fc1ccc(C(c2nnnn2C2CCCC2)N2CCN(Cc3ccccc3)CC2)cc1 (stereo not given) | . | . | .
NS(=O)(=O)c1ccc(NCc2ccccc2OCc2ccccc2F)cc1 | . | . | .
Cc1cccc(CN(Nc2ccccc2)c2ccccc2)n1 | . | . | 10µM
Cn1c(SCC(=O)NNC(=O)c2ccc(Cl)cc2)nnc1-c1cccnc1 | . | . | .
COc1ccc2c(c1)c(=O)c(S(=O)(=O)c1ccc(F)cc1)cn2Cc1ccccc1Cl | / | . | .
CCOc1cc(C(=O)Nc2cc(C)ccn2)cc(OCC)c1OCC | . | . | .
Cc1cc(C)c(-c2csc(NC(=O)c3cc([N+](=O)[O-])ccc3N3CCOCC3)n2)c(C)c1 | . | . | 8.9µM
CN(C)CCOC1=Cc2ccccc2Sc2ccc(Cl)cc21 | . | / | /
O=S1(=O)N=C(Nc2cccc(C(F)(F)F)c2)c2ccccc21 | / | . | ?
O=C(NCc1ccccc1)c1ccc(C2SCC(=O)N2Cc2ccccc2)cc1 (stereo not given) | . | . | 10µM
Oc1ccc(C(=S)N2CCN(Cc3ccccc3)CC2)cc1 | . | . | .
CSc1ccc(CN(C)C(=O)C23CC4CC(CC(Cl)(C4)C2)C3)cc1 | . | . | 10µM
Cc1oc(-c2ccc(C(=O)NCc3ccc(N(C)C)cc3)cc2)nc1COc1ccccc1 | / | . | .
COc1ccc(NC(=O)C2(C)Cc3c(-c4ccc(NC(C)=O)cc4)ccnc3O2)cn1 (stereo not given) | . | . | .
COc1cccc(/C=C2\SC(=S)N(CCC(=O)Nc3ccc(O)cc3)C2=O)c1 | . | . | ?
SMILES | GLP1R ag | GLP1R cytotox | GLP1R inv ag
CC(OC(=O)C1=COCCO1)C(=O)Nc1cc(S(=O)(=O)N2CCCCC2)ccc1Cl (stereo not given) | . | . | .
Cc1cc(C(=O)NCCN2CCN(c3cccc(Cl)c3)CC2)n(-c2ccccc2)n1 | . | . | 6.3µM
CCc1ccc(S(=O)(=O)c2c(C(=O)c3ccccc3)cnc3ccc(CC)cc23)cc1 | / | . | ?
Cc1ccc(C(=O)N2CCN(Cc3ccc4c(c3)OCO4)CC2)c(Cl)c1 | . | . | 6.3µM
C[C@]12C(=O)N(c3ccc(F)cc3)C(=O)N1[C@H]1c3ccccc3OC[C@@H]1[C@H]2c1ccccc1 | . | . | ?
CCOC(=O)c1ccc(NC(=S)N(CCCN2CCN(C)CC2)Cc2cccs2)cc1 | . | ? | ?
Cc1ccc(-n2ncc3c(N4CCCCC4)ncnc32)cc1Cl | / | . | 0.794µM
Cc1ccc(S(=O)(=O)N2CCCCC2)cc1NC(=O)CCCOc1ccccc1 | . | . | 5.6µM
O=[N+]([O-])c1ccc(-n2nnnc2-c2ccccc2)cc1 | . | . | .
Cc1ccc(/C=N\Nc2nc3ccc(Cl)cc3[nH]2)o1 | . | . | 5.01µM
CCn1cc(CCCC(=O)NCc2cccc(OC)c2)c2ccccc21 | . | . | 10µM
